FBW7 activator = activators of human E3 ligase FBW7. Q969H0. AlphaScreen FBW7–phospho-cyclin E peptide binding, activator screen. normalized activity (activation), % at 26.1 µM. hit rate 0.13% among 650,000. AID 1259310; in the data active = normalized activity above about 1.9%;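 note: purified mutant Fbw7 with reduced substrate affinity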
GPR151 ag = activates the human receptor GPR151; PathHunter beta-arrestin GPR151 cells, luminescence; activation, % at 11.2 µM; hit rate 1% among 650,000; in the data active = activation above about 4.9%
Target sequence (Q8TDV0 whole entry, looked up): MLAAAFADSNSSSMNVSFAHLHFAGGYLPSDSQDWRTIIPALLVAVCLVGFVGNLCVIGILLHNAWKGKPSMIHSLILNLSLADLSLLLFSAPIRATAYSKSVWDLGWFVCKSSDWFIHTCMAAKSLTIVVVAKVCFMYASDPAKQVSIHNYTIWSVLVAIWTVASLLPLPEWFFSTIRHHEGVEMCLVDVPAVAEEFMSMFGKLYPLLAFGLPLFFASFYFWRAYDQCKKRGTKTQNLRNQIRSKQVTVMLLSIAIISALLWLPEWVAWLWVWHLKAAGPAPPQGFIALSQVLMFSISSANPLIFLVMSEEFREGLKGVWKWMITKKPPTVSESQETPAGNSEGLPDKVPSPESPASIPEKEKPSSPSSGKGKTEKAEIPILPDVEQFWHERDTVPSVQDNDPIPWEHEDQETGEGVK
MITF primary = blocks human microphthalmia-associated transcription factor; O75030; AlphaScreen MITF homodimerization, bead proximity signal; inhibition, % at 2.6 µM; hit rate 0.91% among 650,000; AID 1259374; in the data active = inhibition above about 50%
TEAD-YAP block = TEAD-YAP interaction inhibition; HEK-TIYL cells, TEAD-Gal4/YAP UAS-luciferase luminescence; inhibition, % at 9.12 µM; hit rate 1.4% among 640,000; AID 1259422; in the data active = inhibition above about 32%
MITF confirm = human MITF inhibition, confirmation. shares compounds with MITF primary. AlphaScreen MITF homodimerization, biotin/His-MITF beads. inhibition, % at 2.6 µM. hit rate 16% among 4,700. AID 1259372;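 active = inhibition above a cutoff derived from the DMSO control wells, cut at about 28% in these data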;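 note: inhibitors lower the bead chemiluminescence by keeping MITF from dimerizing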
AlphaScreen DR = counter-screen: compounds optically interfering with AlphaScreen. shares compounds with MITF primary. hit rate 6% among 480. AID 1259373. AlphaScreen optical interference counterscreen, cell-free. IC50, µM; call rule not given here
AS interf ctr = optically interferes with AlphaScreen signal; AID 1259376; inhibition, % at 2.6 µM; LysRS AlphaScreen counterscreen, signal interference, triplicate; shares compounds with MITF primary; hit rate 7.6% among 4,700;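 active = inhibition above a cutoff derived from the DMSO control wells, cut at about 30% in these data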
Of the large screens only hits and unclear results are named; the others gave an inactive call (follow-up assays come after a bar, where shown). The list is not random: actives were taken first. Their share in the collection is about 3.4%.

CC(=O)c1cccc(-c2cccc(C(N)=O)c2)c1	none
CCN1CCN(CC(=O)N/N=C/c2ccccc2)CC1	MITF primary 70.2 | MITF confirm inactive | AS interf ctr inactive
CCC(C)c1ccc(OCCNCCO)cc1 (stereo unspecified)	MITF primary 56 | MITF confirm inactive | AS interf ctr inactive
Cc1ccc(-c2nc(-c3ccc([N+](=O)[O-])cc3)no2)cc1Cl	none
CC(=O)Nc1ccc(Nc2cc(-c3c(C)nn(C)c3C)ncn2)cc1	none
CCOC(=O)C1CCCN(Cc2ccc(Br)cc2)C1 (stereo unspecified)	MITF primary 57 | MITF confirm inactive | AS interf ctr inactive
CC(C)(c1ccccc1)c1ccc(OCC(O)CN2CCCCC2)cc1 (stereo unspecified)	none
Cc1cc(C)nc(N2CCCC(C(=O)Nc3cccnc3)C2)n1 (stereo unspecified)	none
Cc1ccc(NC(=O)CN(Cc2ccccc2)S(=O)(=O)c2ccc(Br)cc2)cc1C	MITF primary 59 | MITF confirm inactive | AS interf ctr inactive
COc1ccccc1/C=N/Nc1ncc(Cl)cc1Cl	none
O=C(c1ccc(-c2cnn(-c3ccc(Cl)cc3)c2)nc1)N1CCOCC1	MITF primary 57.7 | MITF confirm inactive | AS interf ctr inactive
O=C(CC1CCCC1)Nc1nc(CN2CCc3ccccc3C2)cs1	none
Cc1cccc(NC(=O)C2C3C=CC(C4CC34)C2C(=O)O)c1C (stereo unspecified)	MITF primary 55 | MITF confirm inactive | AS interf ctr inactive
Cn1c(CNC(=O)c2ccc(Cl)cc2)nc2ccccc21	none
CCC(CCC(=O)NNC(=O)c1ccccc1Cl)C(=O)O (stereo unspecified)	none
COc1cc(COc2ccc3c4c(c(=O)oc3c2)CCCC4)cc(OC)c1OC	MITF primary 57 | MITF confirm inactive | AS interf ctr inactive
O=C(CCCCC(=O)Nc1ccc(F)cc1)Nc1ccc(F)cc1	MITF primary 56.4 | MITF confirm inactive | AS interf ctr inactive
CCOC(=O)c1c(N)n(CCCN2CCOCC2)c2nc3ccccc3nc12	MITF primary 55 | MITF confirm inactive | AS interf ctr inactive
CC1=NN(c2cccc(Cl)c2)C(=O)/C1=C/c1ccc(-c2ccccc2[N+](=O)[O-])o1	none
COC(=O)c1c(C)oc2ccc(NS(=O)(=O)c3ccc(C(C)(C)C)cc3)cc12	none
CN1CCN(CC(=O)c2c(-c3ccccc3)n(C)c3ccccc23)CC1	MITF primary 57 | MITF confirm inactive | AS interf ctr inactive
Cc1ccc(CCC(=O)Nc2ccc(-c3cn4c5c(nnc4n3)CCCC5)cc2)o1	MITF primary 56 | MITF confirm 66 | AlphaScreen DR inactive | AS interf ctr inactive
Cc1nc(SCC(=O)NC(C)(C)C)c2c(C)c(C)sc2n1	none
O=C(Cn1nnc(-c2ccccc2)n1)N/N=C/c1ccncc1	none
CCS(=O)(=O)Nc1cc([N+](=O)[O-])ccc1OC	none
O=C(CNCCN1CCCCC1)Nc1ccc(N2CCCC2)cc1	MITF primary 83 | MITF confirm inactive | AS interf ctr 61
CCc1ccc(CN2CCN(Cc3cc(OC)c(OC)c(OC)c3)CC2)cc1	MITF primary 58.5 | MITF confirm inactive | AS interf ctr inactive
O=C(c1cccc(F)c1)N1CCN(Cc2ccccc2C(F)(F)F)CC1	MITF primary 53 | MITF confirm inactive | AS interf ctr inactive
O=C(NCc1cccnc1)c1ccc2c(Cl)c3c(nc2c1)CCC3	none
COc1ccc(CN2CCC(N3CC(C)OC(C)C3)CC2)c(OC)c1 (stereo unspecified)	MITF primary 94.9 | MITF confirm inactive | AS interf ctr inactive
COc1cc(C(=O)N2CCN(Cc3cccc4ccccc34)CC2)cc(OC)c1OC	MITF primary 57 | MITF confirm inactive | AS interf ctr inactive
CC(C)CC(=O)N1CC(=O)Nc2cc(S(C)(=O)=O)ccc21	none
Cc1cc(NCCc2ccccc2)nc(-c2ccccc2O)n1	MITF primary 82 | MITF confirm inactive | AS interf ctr inactive
Cc1cc(Br)ccc1NCc1ccccn1	MITF primary 67 | MITF confirm inactive | AS interf ctr inactive
CC(C)(C)c1ccc(C(=O)Nc2ncc(S(=O)(=O)c3ccc([N+](=O)[O-])cc3)s2)cc1	none
COc1ccc(CN2CCN(Cc3cc(OC)c(OC)cc3OC)CC2)cc1	MITF primary 76 | MITF confirm inactive | AS interf ctr inactive
NC(=O)COC(=O)c1cc2c(s1)CCC2	MITF primary 62 | MITF confirm 60 | AlphaScreen DR inactive | AS interf ctr inactive
O=C(NCCO)c1ccc2nc(-c3ccco3)c(-c3ccco3)nc2c1	MITF primary 74 | MITF confirm 83 | AlphaScreen DR inactive | AS interf ctr inactive
FC(F)(F)c1c2c(nc3cc(-c4ccc(Cl)cc4)nn13)CCC2	none
Cc1ccc(-c2cncc(-c3cc(N4CCN(C)CC4)nc(C)n3)c2)cc1	none
COc1ccc(C(=O)OCc2cccc([N+](=O)[O-])c2)cc1	none
Cc1nn(-c2cccc(Cl)c2)c2c1C(c1ccc(Cl)cc1)C(C#N)=C(N)O2 (stereo unspecified)	none
O=C(Nc1ccc2c(c1)OCO2)c1ccccn1	none
CCC1(C)Cc2c(sc3nn[nH]c(=O)c23)CO1 (stereo unspecified)	MITF primary 94 | MITF confirm inactive | AS interf ctr inactive
CCNC(=O)c1ccccc1NC(=O)c1cccc(S(=O)(=O)N2CCCCCC2)c1	none
COc1ccc(CN2CCCC(C(=O)N3CCCC3)C2)c(OC)c1 (stereo unspecified)	MITF primary 54 | MITF confirm inactive | AS interf ctr inactive
COc1ccc(C(=O)N2CCN(Cc3ccccc3[N+](=O)[O-])CC2)cc1	MITF primary 54 | MITF confirm inactive | AS interf ctr inactive
COC(=O)c1cc(OC)c(OC)cc1NC(=O)c1cc(C)ccc1C	none
COc1cc(CN2CCN(Cc3ccc(Br)cc3)CC2)cc(OC)c1OC	MITF primary 81 | MITF confirm inactive | AS interf ctr inactive
COc1ccc2nc(-n3nc(C)cc3NC(=O)c3ccccc3F)sc2c1	none
Cc1cc(C)c(C(=O)Nc2ccc3c(c2)OCCO3)c(C)c1	none
CC(=O)c1ccc(N=c2oc3ccccc3cc2-c2nc3ccccc3[nH]2)cc1	none
CN(C)c1ccc(-c2ccc(OC3CCN(S(C)(=O)=O)CC3)cc2)cn1	none
Cc1ccc(-c2nnc(Nc3ccc(Cl)c(Cl)c3)c3ccccc23)cc1S(=O)(=O)NCCO	MITF primary 89 | MITF confirm inactive | AS interf ctr inactive
O=C(c1csc(Nc2cccc3ccccc23)n1)N1CCCC1	MITF primary 77.4 | MITF confirm inactive | AS interf ctr inactive
Cc1nn(C)c(C)c1-c1nc(NCCN2CCOCC2)c2ncn(-c3ccccc3)c2n1	none
CN(CCO)c1nc(-c2ccccc2)c2cc(Br)ccc2n1	none
O=C(OC1CCOC1=O)c1ccc(S(=O)(=O)N2CCCC2)cc1 (stereo unspecified)	none

Bioassay records (PubChem BioAssay)
